Assay outcomes (PubChem)
The list is not random: actives were taken first. Their share in the collection is about 8.1%.
RORgamma inh: blocks mouse ROR gamma transcriptional activity; P51450; Drosophila S2 Gal4-RORgamma UAS-luciferase reporter, 20 h; Potency, µM (highest dose often 53.6 µM), for the others: at the highest dose activity change, negative = inhibition, most hits filed as inhibitors; 310,000 tested, 5.4% active; also: % is scaled to controls: 0 for no effect and ±100 for the full control effect; nearly all actives have a fitted effect of over 60% in size
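Using a luciferase readout, inhibitors were identified by reduced reporter activity in Drosophila cells coexpressing a copper-inducible Gal4–ROR gamma fusion and UAS-driven Photinus luciferase, incubated 20 hr after 700 uM copper sulfate.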
Epigenetic derep: derepresses silenced GFP reporter in murine cells; murine LDR cells, GFP reporter derepression, 30 h; Potency, µM (doses to about 53.9 µM), inactives show at the top dose GFP activation, actives largely listed as activators; 280,000 tested, 0.2% active; also: % of control where 0% means no effect; nearly all actives have a fitted effect of over 60% in size
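Readout is the number of GFP-expressing murine LDR cells, counted by cytometry following washing. Cells were treated with compound for 30 h at 37 C; the stably integrated CMV-GFP locus is normally silent.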
Gal4-VP16 FLuc: inhibits Gal4-VP16 luciferase reporter, ROR gamma counter-screen | Potency, µM (doses to about 53.6 µM), inactives show at the top dose activity, negative = inhibition, most hits filed as inhibitors | 310,000 tested, 3.5% active | AID 2546 | Drosophila S2 Gal4-VP16 UAS-luciferase, luminescence, 20 h;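 also: Gal4-VP16 expression switched on by copper sulfate through the metallothionein promoter; % is scaled to controls: 0 for no effect and ±100 for the full control effect; nearly all actives have a fitted effect of over 50% in size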
PINK1 expr mod: modulators of PINK1 expression; AID 624263; PINK1 immunofluorescence, high-content cytometry, 24 h; Potency, µM (highest dose often 76.6 µM), for the others: at the highest dose activation (PINK1 increase), usual class: activators; 410,000 tested, 0.2% active; active = well fitted activation curve with a large enough effect; inconclusive = small, poorly fitted or top-dose-only effect; cell line not stated here; also: % of control where 0% means no effect; nearly all actives have a fitted effect of over 65% in size
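Fluorescence from anti-PINK1 antibody, together with nuclear and cell stains, was scanned on a laser-scanning cytometer. Before staining, stable-line cells were incubated 24 hours with compounds at 5 concentrations; primary antibody 12 h at 10 degrees C.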
ClpP mod: qHTS Assay for Activators of ClpP; purified B. subtilis ClpP, FRET peptide cleavage, 20 min; Potency, µM (top dose mostly 57.5 µM), inactives show top-dose activity change, negative = active; 340,000 tested, 1.9% active; AID 651965, 2013; active = well fitted falling curve with a large enough effect; inconclusive = small, poorly fitted or top-dose-only effect; inactive = no such curve, though single readings can be large or run the other way; also: the source files actives as falling curves though it sought activators and does not explain the sign; nearly all actives have a fitted effect of over 65% in size
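Buffer: 100 mM Tris/HCl pH8, 100 mM KCl, 0.05% low protease BSA, 2.5% glycerol, 0.01% Tween-20. ClpP 10 microg/mL final; 20 min RT; delta FRET normalized to ADEP and DMSO controls.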
Sfp PPTase inh: inhibitors of Bacillus subtilis Sfp phosphopantetheinyl transferase; Q9F4F7; Biochemical Sfp PPTase activity, qHTS; 310,000 tested, 3.5% active; AID 1490; Potency, µM, inactives show largest response in the series, negative = inhibition, usual class: inhibitors;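 also: the enzyme is Sfp with the accession as filed and its product quenches rhodamine fluorescence; 0% = enzyme reaction without inhibitor and -100% = no enzyme wells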
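Compounds were incubated with enzyme (final 15 nM) for 15 min at room temperature before substrate addition started the reaction. Fluorescence at 525 nm excitation, 598 nm emission was recorded immediately and after 30 minutes.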
Numbers without * were called inactive; [ ] = remark or other dose. Unless noted, calls follow the shape of the dose curve; as a rule, active = well fitted curve in the direction sought with a large enough effect; inconclusive = small, poorly fitted or top-dose-only effect, or another doubt; inactive = no such curve, though single readings can be large; an effect the other way counts as inactive or inconclusive. Potency is read from the fitted curve at half-maximal effect.

`Cc1ccc2c(c1)[nH]c1c(=O)n(Cc3ccccn3)cnc12` gave RORgamma inh 4.8%[10 µM], Epigenetic derep -1.2%, Gal4-VP16 FLuc 4.4%, PINK1 expr mod -0.5%, ClpP mod 31.6µM* and Sfp PPTase inh -0.6%.
O=C(Nc1cccc(F)c1)/C(=C\c1ccco1)NC(=O)c1cccs1 was read as RORgamma inh 0.1%, Epigenetic derep -1.2%, Gal4-VP16 FLuc -2.5%, PINK1 expr mod -2.3%, ClpP mod 4.4% and Sfp PPTase inh 56.2µM*.
Cc1ccc(-c2ccccc2NC(=O)C2C3C=CC(C3)C2C(=O)O)o1 (stereo not drawn) was read as RORgamma inh 4.47µM*, Epigenetic derep 0.3%, Gal4-VP16 FLuc 4.47µM*, PINK1 expr mod 1.7%, ClpP mod 25.1µM* and Sfp PPTase inh 25.1µM*.
CCOc1ccc2nc(N/C(N)=N/S(C)(=O)=O)nc(C)c2c1 was read as RORgamma inh 4.5%, Epigenetic derep -1.7%, Gal4-VP16 FLuc 5.9%, PINK1 expr mod 0.4%, ClpP mod 3.0% and Sfp PPTase inh 14.9%.
For COc1ccc(F)cc1S(=O)(=O)Nc1ccc2c(c1)CCCN2C(=O)c1cccs1 the results were Epigenetic derep -3.3%, PINK1 expr mod 1.0% and ClpP mod 0.1%.
`O=C(Cc1csc(Nc2nc(=S)[nH]c3ccccc23)n1)NCc1ccc(Cl)cc1` gave RORgamma inh 3.55µM*, Epigenetic derep 8.5%, Gal4-VP16 FLuc 10µM*, PINK1 expr mod 13.1%[38.3 µM], ClpP mod -0.6% and Sfp PPTase inh inconclusive.
Screening COc1ccc(-c2ccc(NS(=O)(=O)c3ccc(NC(C)=O)cc3)cc2)nn1 returned Epigenetic derep -1.7%, PINK1 expr mod 1.2% and ClpP mod -0.3%.
CC(=O)Nc1ccc(S(=O)(=O)NCCc2csc3nc(-c4cccc(C)c4)nn23)cc1 was read as Epigenetic derep 1.1%, PINK1 expr mod 0.0% and ClpP mod 1.4%.
c1ccc2c(C3=NNC(=NC4CC4)SC3)c[nH]c2c1 was read as RORgamma inh 10µM*, Epigenetic derep 1.1%, Gal4-VP16 FLuc 10µM*, PINK1 expr mod 0.8%, ClpP mod -4.8% and Sfp PPTase inh inconclusive.
Screening Clc1ccc2nc(-c3ccccn3)c(Nc3ccc4c(c3)OCO4)n2c1 returned RORgamma inh 7.94µM*, Epigenetic derep 1.0%, Gal4-VP16 FLuc inconclusive, PINK1 expr mod 9.0%, ClpP mod -1.5% and Sfp PPTase inh -2.7%.
`O=C(CCCN1C(=O)/C(=C\c2cccs2)SC1=S)Nc1ccc(C(=O)O)cc1` gave RORgamma inh 8.3%, Epigenetic derep 1.9%, Gal4-VP16 FLuc -12.0%, PINK1 expr mod -1.2% and Sfp PPTase inh -0.8%.
COc1ccc(-c2nnc(SCC(=O)Nc3nncs3)o2)cc1 was read as RORgamma inh 7.08µM*, Epigenetic derep 0.7%, Gal4-VP16 FLuc 8.91µM*, PINK1 expr mod 28.2% and Sfp PPTase inh 3.0%.
`COC(=O)CSc1nnc(NC(=O)c2ccc3c(c2)OCO3)s1` gave RORgamma inh 6.31µM*, Gal4-VP16 FLuc inconclusive, PINK1 expr mod 0.2%, ClpP mod -3.7% and Sfp PPTase inh -7.1%.
Screening O=c1c2cc(Br)ccc2[nH]c(=S)n1Cc1cccnc1 returned RORgamma inh 1.12µM*, Epigenetic derep -1.1%, Gal4-VP16 FLuc inconclusive, PINK1 expr mod 10.8%, ClpP mod -3.3% and Sfp PPTase inh -23.4%.
O=[N+]([O-])c1cc([N+](=O)[O-])c2cccnc2c1Oc1ccccc1O was read as RORgamma inh 17.8µM*, Epigenetic derep 1.0%, Gal4-VP16 FLuc inconclusive, PINK1 expr mod -0.8%, ClpP mod 1.2% and Sfp PPTase inh 44.7µM*.
COC(=O)C(N)CS (stereo not drawn) was read as RORgamma inh 2.4%, Epigenetic derep 2.4%, Gal4-VP16 FLuc -3.9% and Sfp PPTase inh -95.6%.
Screening Cc1ccccc1Oc1nc(-c2ccccn2)nc2ccccc12 returned RORgamma inh 0.316µM*, Epigenetic derep 0.0%, Gal4-VP16 FLuc 1.26µM*, PINK1 expr mod -1.6%, ClpP mod 0.8% and Sfp PPTase inh inconclusive.
`Cc1ccc(-c2ccc(/C=N/NC(=O)c3ccccc3O)o2)cc1` gave RORgamma inh 0.708µM*, Epigenetic derep inconclusive, Gal4-VP16 FLuc 0.159µM* and Sfp PPTase inh 9.6%.
`Cc1c(C(=O)N2CCCCCC2)c(S(=O)(=O)Nc2cccc(C#N)c2)c(C)n1C` gave Epigenetic derep 1.1%, PINK1 expr mod -1.7% and ClpP mod 0.3%.
`NC(=O)COc1ccccc1` gave RORgamma inh 28.9%, Epigenetic derep 0.0%, Gal4-VP16 FLuc -0.9%, PINK1 expr mod -0.7%, ClpP mod 0.4% and Sfp PPTase inh 6.0%.
COc1cccc([C@@H]2Oc3ccc(OC)cc3C[C@H]2OC(=O)N[C@H]2CCCc3ccccc32)c1 was read as RORgamma inh 8.9%, Epigenetic derep -1.1%, Gal4-VP16 FLuc -5.4% and Sfp PPTase inh 11.8%.
CCOC(=O)c1sc(-c2ccc(F)cc2)cc1NC(=O)Nc1ccccc1OC was read as RORgamma inh -2.7%, Epigenetic derep 0.0%, Gal4-VP16 FLuc -0.1%, PINK1 expr mod 11.7%, ClpP mod 17.8µM* and Sfp PPTase inh 1.5%.
Screening O=C(Nn1c(O)c(C=C2N=c3ccccc3=N2)sc1=S)c1ccccc1 returned RORgamma inh 2.0%, Epigenetic derep -0.7%, Gal4-VP16 FLuc 13.8%, PINK1 expr mod 3.3%[38.3 µM], ClpP mod 1.5% and Sfp PPTase inh -14.8%.
Screening CC1(C)CC(=O)c2cc(OCC(=O)NCc3cccnc3)ccc2O1 returned RORgamma inh 39.8%, Epigenetic derep -0.2%, Gal4-VP16 FLuc 8.6%, PINK1 expr mod 0.9%[38.3 µM], ClpP mod 25.1µM* and Sfp PPTase inh 28.1%.
O=[N+]([O-])c1ccc(-n2nnnc2-c2ccccc2)c([N+](=O)[O-])c1 was read as RORgamma inh 3.98µM*, Epigenetic derep 0.1%, Gal4-VP16 FLuc 5.62µM*, PINK1 expr mod -0.6%, ClpP mod -0.2% and Sfp PPTase inh 9.8%.
Screening Cc1ccc(CO)cc1 returned RORgamma inh 1.0% and Gal4-VP16 FLuc -7.0%.
For CC(C)Oc1ccc(C(=O)Nc2c(C(=O)Nc3cccc(F)c3)oc3ccccc23)cc1 the results were Epigenetic derep 2.7%, PINK1 expr mod 0.9% and ClpP mod inconclusive.
COc1ccc(C)cc1NC1(c2ccccc2)C(=O)c2ccccc2C1=O was read as Epigenetic derep -0.4%, PINK1 expr mod -4.6% and ClpP mod -0.3%.
Screening CCOc1cc(NC(=S)NCC2CCCO2)c(OCC)cc1NC(=O)c1cccc(C)c1 (stereo not drawn) returned RORgamma inh 4.47µM*, Epigenetic derep 0.0%, Gal4-VP16 FLuc 11.2µM*, PINK1 expr mod 4.3%, ClpP mod 3.9% and Sfp PPTase inh 25.3%.
